NALP3 yeast inh = NALP3 inhibition in yeast; Yeast reconstituted NLRP3/ASC/caspase-1, beta-gal luminescence, 24 h; inhibition, % at 10 µM; actives 0.39% (n = 330,000);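 active = inhibition of 50% or more; inactive = inhibition below 50%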
tim23-1 inh = growth inhibitors of tim23-1 mutant yeast; S. cerevisiae tim23-1 growth, BacTiter-Glo luminescence, 24 h; inhibition, % at 20 µM; actives 1.3% (n = 330,000); AID 463212;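 active = growth inhibition of the mutant yeast at or above 50%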;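 note: temperature-sensitive mutant grown at 25 °C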
NALP1 yeast inh = inhibitors of NALP1 inflammasome in yeast; AID 2071; S. cerevisiae NALP1/ASC/caspase-1 growth, X-gal OD620, 72 h; inhibition, % at 10 µM; actives 0.61% (n = 280,000); in the data active = inhibition mostly above about 24%, no sharp cut-off; inactive = mostly below about 32%
tim10-1 inh = inhibits growth of tim10-1 mutant yeast | S. cerevisiae tim10-1 ts strain growth, BacTiter-Glo, 24 h | inhibition, % at 20 µM | actives 2.2% (n = 330,000) | AID 463190;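 active = inhibition of at least 40%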;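 note: mutant grown at 25 °C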
TIM10 inh = growth inhibitors of TIM10 yeast strain; S. cerevisiae TIM10 strain growth, BacTiter-Glo luminescence, 24 h; inhibition, % at 10 µM; actives 1.4% (n = 330,000); AID 463195;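 active = inhibition of 40% or more at the single tested concentration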;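 note: wild-type TIM10 isogenic control strain grown at permissive 25 °C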
tim10-1 conf = tim10-1 yeast growth inhibition, confirmed; shares compounds with tim10-1 inh; S. cerevisiae tim10-1 ts strain growth, BacTiter-Glo, 24 h; inhibition, % at 20 µM; actives 56% (n = 7,400);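 active = inhibition of yeast growth at or above a set limit in either of two repeat tests at 20 µM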;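 note: tim10-1 mutant grown at permissive 25 °C to find synthetic lethal compounds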
tim10 confirm = TIM10 yeast growth inhibition, confirmed | actives 63% (n = 4,600) | inhibition, % at 10 µM | S. cerevisiae tim10 strain growth, BacTiter-Glo luminescence, 24 h | AID 463215 | shares compounds with TIM10 inh;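 active = inhibition of yeast growth at or above a set limit in either of two replicates at 10 µM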; note: this counterscreen used the strain with wild-type TIM10
Numbers stand for hits. Hits are enriched below; roughly 4% of the tested compounds scored in any of these assays.

What do the screens show for `O=C(/C=C/c1ccc2ccccc2n1)c1cc(Cl)ccc1O`?
NALP3 yeast inh: inactive; tim23-1 inh: inactive; NALP1 yeast inh: inactive; tim10-1 inh: 54.2; TIM10 inh: 53.5; tim10-1 conf: 37.5; tim10 confirm: 36.0

How did COc1ccc(N2C(=O)CC(N3CCCCC3)C2=O)cc1 (stereo not given) do in these assays?
NALP3 yeast inh: inactive; tim23-1 inh: inactive; NALP1 yeast inh: inactive; tim10-1 inh: inactive; TIM10 inh: inactive

What do the screens show for `O=C(N=C1SC2CS(=O)(=O)CC2N1c1ccccc1)c1cccc([N+](=O)[O-])c1` (stereo not given)?
NALP3 yeast inh: inactive; tim23-1 inh: inactive; tim10-1 inh: inactive; TIM10 inh: inactive

What do the screens show for `COC(=O)c1cc(C(=O)NCC2CCCCC2)cc([N+](=O)[O-])c1`?
NALP3 yeast inh: inactive; tim23-1 inh: inactive; NALP1 yeast inh: inactive; tim10-1 inh: inactive; TIM10 inh: inactive

How did COc1ccc(C(=O)/C(=C\c2ccco2)N2C=CC=CC2=C(C#N)C#N)cc1 do in these assays?
NALP3 yeast inh: inactive; tim23-1 inh: inactive; NALP1 yeast inh: inactive; tim10-1 inh: 53; TIM10 inh: 59; tim10-1 conf: 41; tim10 confirm: 53

What do the screens show for `COc1ccc2nc(C)cc(N/N=C/c3cccc(OC)c3O)c2c1`?
NALP3 yeast inh: inactive; tim23-1 inh: inactive; NALP1 yeast inh: inactive; tim10-1 inh: inactive; TIM10 inh: inactive

What do the screens show for `O=[N+]([O-])c1cc(S(=O)(=O)C(F)(F)F)ccc1Sc1nc2ccccc2s1`?
NALP3 yeast inh: inactive; tim23-1 inh: inactive; NALP1 yeast inh: inactive; tim10-1 inh: 45.2; TIM10 inh: 54.7; tim10-1 conf: 73.8; tim10 confirm: 75.2

How did O=C(c1ccc2c3n(nc2c1)-c1ccccc1CO3)N1CCOCC1 do in these assays?
NALP3 yeast inh: inactive; tim23-1 inh: inactive; NALP1 yeast inh: inactive; tim10-1 inh: 48; TIM10 inh: 41; tim10-1 conf: 51; tim10 confirm: 31

Results for CC(C)N1C/C(=C/c2ccsc2)C(=O)/C(=C/c2ccsc2)C1 ?
NALP3 yeast inh: inactive; tim23-1 inh: inactive; tim10-1 inh: 40; TIM10 inh: 46; tim10-1 conf: inactive; tim10 confirm: 34

What do the screens show for `Cc1cc(C)c2sc(N(CCCN(C)C)C(=O)c3ccc(S(=O)(=O)N4CCCc5ccccc54)cc3)nc2c1`?
NALP3 yeast inh: inactive; tim23-1 inh: inactive; tim10-1 inh: 54; TIM10 inh: 51; tim10-1 conf: 41; tim10 confirm: 33

What do the screens show for `N#CC1(C#N)[C@@H](C(=O)C23CC4CC(CC(C4)C2)C3)C12CCOCC2`?
NALP3 yeast inh: inactive; tim23-1 inh: inactive; NALP1 yeast inh: inactive; tim10-1 inh: 56.7; TIM10 inh: 43.9; tim10-1 conf: 48.3; tim10 confirm: inactive

Results for CCc1ccccc1NC(=S)/N=C(\N)Nc1nc(C)c2cc(C)ccc2n1 ?
NALP3 yeast inh: inactive; tim23-1 inh: inactive; NALP1 yeast inh: inactive; tim10-1 inh: 45.0; TIM10 inh: 44.1; tim10-1 conf: inactive; tim10 confirm: inactive

How did CCCn1c(N)cc(=O)n(CCC)c1=O do in these assays?
NALP3 yeast inh: inactive; tim23-1 inh: inactive; NALP1 yeast inh: inactive; tim10-1 inh: inactive; TIM10 inh: inactive

Results for CC(=O)Nc1ccc2c(c1)nc1n2CCOC1 ?
NALP3 yeast inh: inactive; tim23-1 inh: inactive; NALP1 yeast inh: inactive; tim10-1 inh: inactive; TIM10 inh: inactive

Results for O=C(Nc1ccc2nc(-c3ccco3)[nH]c2c1)c1cccs1 ?
NALP3 yeast inh: inactive; tim23-1 inh: inactive; NALP1 yeast inh: inactive; tim10-1 inh: inactive; TIM10 inh: 65.5; tim10-1 conf: inactive; tim10 confirm: inactive

What do the screens show for `COc1ccc(NS(=O)(=O)c2cccc(C(=O)NNC(=O)CNC(=O)c3ccco3)c2)cc1`?
NALP3 yeast inh: inactive; tim23-1 inh: inactive; NALP1 yeast inh: inactive; tim10-1 inh: inactive; TIM10 inh: inactive

What do the screens show for `CC(=O)OC(C)[C@H]1CC[C@H]2[C@@H]3CC[C@H]4C[C@@H](OC(C)=O)CC[C@]4(C)C3=CC[C@]12C` (stereo not given in full)?
NALP3 yeast inh: inactive; tim23-1 inh: inactive; tim10-1 inh: inactive; TIM10 inh: inactive

How did O=Cc1cccc(OC(=O)c2ccc(Cl)cc2Cl)c1 do in these assays?
NALP3 yeast inh: inactive; tim23-1 inh: inactive; NALP1 yeast inh: inactive; tim10-1 inh: 42.0; TIM10 inh: 45.1; tim10-1 conf: inactive; tim10 confirm: inactive

Results for NS(=O)(=O)OCc1ccc(C(F)(F)F)cc1 ?
NALP3 yeast inh: inactive; tim23-1 inh: inactive; NALP1 yeast inh: inactive; tim10-1 inh: inactive; TIM10 inh: inactive

Results for O=[N+]([O-])c1cccnc1N1CCC(c2cc(-c3ccc(Cl)cc3)n[nH]2)CC1 ?
NALP3 yeast inh: inactive; tim23-1 inh: inactive; NALP1 yeast inh: 40.3; tim10-1 inh: 42.8; TIM10 inh: 48.9; tim10-1 conf: 37.0; tim10 confirm: 46.5

Results for O=C(C[n+]1cc(Br)cc2ccccc21)c1ccc(Br)cc1 ?
NALP3 yeast inh: inactive; tim23-1 inh: inactive; NALP1 yeast inh: inactive; tim10-1 inh: inactive; TIM10 inh: inactive

Results for Cc1cc(C)n(S(=O)(=O)c2ccc(Cl)cc2)n1 ?
NALP3 yeast inh: inactive; tim23-1 inh: inactive; NALP1 yeast inh: inactive; tim10-1 inh: inactive; TIM10 inh: inactive

What do the screens show for `Cc1ccc(Nc2nc(-c3c(C)nc4ncccn34)cs2)cc1`?
NALP3 yeast inh: inactive; tim23-1 inh: inactive; NALP1 yeast inh: inactive; tim10-1 inh: inactive; TIM10 inh: inactive

What do the screens show for `CCn1c(SCC(=O)Nc2nncs2)nnc1C(C)NC(=O)c1ccccc1Br` (stereo not given)?
NALP3 yeast inh: inactive; tim23-1 inh: inactive; NALP1 yeast inh: inactive; tim10-1 inh: inactive; TIM10 inh: inactive

Results for Cc1ccc(NC(=O)CSc2ccc3c(c2)OCCO3)nc1 ?
NALP3 yeast inh: inactive; tim23-1 inh: inactive; tim10-1 inh: inactive; TIM10 inh: inactive

What do the screens show for `COc1ccc(C(=O)Nc2ccc(S(=O)(=O)N3CCCC3)cc2)cc1`?
NALP3 yeast inh: inactive; tim23-1 inh: inactive; NALP1 yeast inh: inactive; tim10-1 inh: 54.5; TIM10 inh: 45.4; tim10-1 conf: inactive; tim10 confirm: 32.6

What do the screens show for `Cn1nnnc1SCC(=O)NC1CCCC1`?
NALP3 yeast inh: inactive; tim23-1 inh: inactive; NALP1 yeast inh: inactive; tim10-1 inh: inactive; TIM10 inh: inactive

How did Cc1cc(N2CCC(C)CC2)nc(SCC(=O)c2ccccc2)n1 do in these assays?
NALP3 yeast inh: inactive; tim23-1 inh: inactive; NALP1 yeast inh: inactive; tim10-1 inh: 53.0; TIM10 inh: 40.8; tim10-1 conf: 33.5; tim10 confirm: inactive

Screens (PubChem BioAssay)
